Inconclusive results are not listed. A call without a number means that no potency is given here. Active and inactive are the calls of the source. The call rests on the fitted dose curve; in most records, active means well fitted cell-killing curve with a large enough effect; inconclusive means small, poorly fitted or top-dose-only effect; inactive means flat fitted curve, though single readings scatter.
Assay: Cell Viability - LYMP2-016 (AID 984); further: nearly all actives have a fitted effect of over 55% in size
Settings: LYMP2-016 lymphoblastoid cell viability, qHTS; series mostly up to 92.2 µM
From the text: NIH Chemical Genomics Center [NCGC]
NIH Molecular Libraries Screening Centers Network [MLSCN]
National Institutes of Environmental Health Sciences [NIEHS]
National Toxicology Program [NTP]
We have developed a 1536-well cell-based assay for quantitative high throughput screening (qHTS) against a number of cell lines to determine in vitro cytotoxicity of small molecules. This particular assay uses a human lymphoblastoid cell line (LYMP2-016) purchased from Coriell Institute for Medical Research.
NCGC Assay Protocol Summary:
The CellTiter-Glo luminescent cell viability assay (Promega) is a homogeneous method to measure the number of viable cells in culture. The end point readout of this assay is based on quantitation of intracellular ATP, an indicator of metabolic activity, using the luciferase reaction. Luciferase catalyzes the oxidation of beetle Luciferin to oxyluciferin and light in the presence of ATP. The luminescent signal is proportional to amount of ATP present.
Using the CellTiter-Glo luminescent cell viability assay, the amount of cellular ATP was measured in the lymphoblastoid cell line with complete culture medium following compound treatment for 24 hours. The assay was performed in opaque white Kalypsys 1536-well plates. In the screen, tetraoctylammonium bromide was used as positive control. Library compounds were measured for their ability to cause acute toxicity in the cell line, as reflected by a decrease in intracellular ATP levels, in a concentration-dependent manner. […] AC50 values were determined from concentration-response data modeled with the standard Hill equation.
qHTS protocol for CellTiter Glo lymphoblastoid cellular assay
[Step] [Parameter] [Value] [Description]
1. Reagent; 5 uL; 2500 lymphoblastoid cells/well
2. Time; 5 hr; 37 C incubation
4. Controls; 23 nL; Tetraoctylammonium bromide 6.4pM to 92 uM
5. Time; 24 hr; 37 C incubation
6. Reagent; 5 uL; CellTiter Glo reagent
7. Time; 30 min; Room Temperature
8. Detection; Luminescence; Viewlux plate reader
Keywords: cell viability, cytotoxicity, lymphoblastoid cell line, luminescence, NTPHTS, NTPHTS_NCGC, NIEHS, DSSTox, MLSMR, MLSCN, NIH Roadmap, qHTS, NCGC
With `O=C1O[C@H]([C@@H](O)CO)C(O)=C1O` the Potency was “inactive”.
For `C[C@]12C[C@H](O)[C@H]3[C@@H](CCC4=CC(=O)CC[C@@]43C)[C@@H]1CC[C@@H]2C(=O)CO`, the Potency was “inactive”.
In the case of `Cc1c(O)cccc1C(=O)N[C@@H](CSc1ccccc1)[C@H](O)CN1C[C@H]2CCCC[C@H]2C[C@H]1C(=O)NC(C)(C)C`, the Potency is reported as 50.1 µM (active).
For `O=C1c2c(O)cccc2Cc2cccc(O)c21`, the Potency was “inactive”.
For `COc1ccccc1O`, the Potency was “inactive”.
In the case of `NCCNCCNCCNCCN`, the Potency is reported as “inactive”.
With `NCCNCCNCCN` the Potency was “inactive”.
For `Cc1cc2nc3c(=O)[nH]c(=O)nc-3n(C[C@H](O)[C@H](O)[C@H](O)CO)c2cc1C`, the Potency was “inactive”.
For `Cc1cc(CC(=O)O)n(C)c1C(=O)c1ccc(Cl)cc1`, the Potency was “inactive”.
For `CC1(C)[C@@H]2CC[C@@]1(C)C(=O)C2`, the Potency was “inactive”.
For `CCCCCCCCCCCCOS(=O)(=O)O`, the Potency was “inactive”.
For `CCCCOC(=O)c1ccc(O)cc1`, the Potency was “inactive”.
With `[Cl][In]([Cl])[Cl]` the Potency was “inactive”.
With `Oc1cccc(O)c1` the Potency was “inactive”.
With `NC(=O)c1ncn([C@@H]2O[C@H](CO)[C@@H](O)[C@H]2O)n1` the Potency was “inactive”.
For `CC12CCC(CC1)C(C)(C)O2`, the Potency was “inactive”.
In the case of `Nc1ccc(S(=O)(=O)Nc2nccs2)cc1`, the Potency is reported as “inactive”.
Potency means the concentration at half of the fitted maximal effect.
